Drawing on PubChem BioAssay AID1460 (National Center for Advancing Translational Sciences (NCATS), 2008), this text covers Potency and activity, negative = inhibition for 61 molecules.

The whole screen tested about 270,000 compounds, of which about 5,800 (2.1%) were called active. Not shown: some 16% with an inconclusive outcome. Calls come from the whole dose curve; as a rule, active = well fitted inhibition curve with a large enough effect; inconclusive = small, poorly fitted or top-dose-only effect; inactive = flat fitted curve, though single readings scatter. The list comes from a sample in which actives are over-represented; it also holds similar structures and randomly drawn compounds. Where a call stands in place of a potency, no number is given. More than one record can exist for a structure, and the calls need not agree.
Potency is the fitted concentration of half-maximal effect.

Chain of Microtubule-associated protein tau (Homo sapiens) (P10636 561-689 P618L limits assumed): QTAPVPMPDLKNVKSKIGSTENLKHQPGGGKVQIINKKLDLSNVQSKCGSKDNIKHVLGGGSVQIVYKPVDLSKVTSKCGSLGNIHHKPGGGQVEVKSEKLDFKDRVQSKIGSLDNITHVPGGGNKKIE

This experiment deals with Microtubule-associated protein tau (Homo sapiens) (UniProt P10636). Nature of the experiment: qHTS for Inhibitors of Tau Fibril Formation, Thioflavin T Binding. Note: nearly all actives have a fitted effect of over 55% in size. Particulars: recombinant tau K18 P301L (four-repeat tau fragment), heparin-induced fibrillization, ThT fluorescence; series mostly up to 57.4 µM. The text has this:
NIH Molecular Libraries Probe Production Network [MLPCN]
NIH Chemical Genomics Center [NCGC]
Assay Provider: Carlo Ballatore, University of Pennsylvania
The microtubule-associated protein tau is an abundant protein in the axons of neurons that stabilizes microtubules. With its ability to modulate microtubule dynamics, tau contributes directly or indirectly, to key structural and regulatory cellular functions. Particularly important is the influence tau exerts on axonal transport, which allows signaling molecules, trophic factors and other essential cellular constituents to travel along the axons. Under pathological conditions, tau becomes sequestered into insoluble aggregates called neurofibrillary tangles. This phenomenon is believed to have pathological consequences by promoting axonal transport deficits that ultimately lead to synaptic dysfunction and neuronal loss. To identify inhibitors of tau aggregation, a heparin-induced tau fibril formation assay was used that employed a recombinantly expressed fragment of tau, K18 (Q242-E372), bearing a P301L mutation (Gustke et al. 1994; Hong et al. 1998). This assay monitors tau fibrillization by Thioflavin T (ThT) fluorescence.
Gustke, N., B. Trinczek, et al. (1994). "Domains of tau protein and interactions with microtubules." Biochemistry 33(32): 9511-22.
Hong, M., V. Zhukareva, et al. (1998).
Li, W. and V. M. Lee (2006).
von Bergen, M., S. Barghorn, et al. (2001). "Mutations of tau protein in frontotemporal dementia promote aggregation of paired helical filaments by enhancing local beta-structure." J Biol Chem 276(51): 48165-74.
NCGC Assay Protocol Summary:
For screening, 2 uL/well human K18 P301L (15 uM unlabeled and 0.24 uM Alexa 594-labeled tau, final concentrations) in reagent buffer (100 mM sodium acetate pH 7) was dispensed into black solid 1536-well plates (Grenier) using a solenoid-based dispenser. Following transfer of 23 nL compound or DMSO vehicle by a pin tool, 2 uL/well heparin (20 uM final concentration) in reagent buffer was added and the plate centrifuged 15 s at 1000 RPM. Plates were incubated 6 hr at 37 C and then 1 uL/well ThT (30 uM final concentration) was added. After a 1 hr ambient incubation, the plates were read by an Envision (Perkin Elmer) to monitor ThT fluorescence (450/8 nm excitation and 510/23 nm emission).
Keywords: NIH Roadmap, MLPCN, MLI, MLSMR, NCGC, qHTS, tau, tauopathies, Alzheimer's disease, fibril, neurodegeneration, aggregation
In general terms: In qHTS, concentration-response curves come from the screen itself.
For `Cc1cc(/C=N/Nc2ccc([N+](=O)[O-])cn2)c(C)n1-c1cccc(C(=O)O)c1`, the Potency is 2.82 µM (active). Take `CCc1nnc(NC(=O)c2cccc(S(=O)(=O)N(C)c3ccc(OC)cc3)c2)s1`: the Potency entry is “inactive”. The same measure, in the same setting: then `Cc1c(Cl)cccc1-c1ccc(CNCCCSc2nnnn2C)o1`, with “inactive”. On to `COc1cc(C2C(C(=O)OCCC#N)=C(C)NC3=C2S(=O)(=O)c2ccccc23)cc(OC)c1OC` (configuration not stated), for which the Potency entry is “inactive”. For the molecule `COc1ccc(/C=N/N=C2/C(=O)Nc3ccccc32)cc1O`, the Potency is 10 µM (active).

As to `COC(=O)N/N=C/c1ccc(-c2ccc(Cl)c(Cl)c2)o1`, the Potency result is “inactive”.

`CCc1cccc(NC(=O)c2cnc(N3CCOCC3)c3ccccc23)c1`: the Potency result is “inactive”. Same read-out and setting: next, `Cc1oc2ncn(CC(C)C)c(=O)c2c1C(=O)N1CCN(c2ccccc2F)CC1`: “inactive”. On the same count and under the same terms, then `Cc1ccnc(-n2sc3ccccc3c2=O)n1`, with 14.1 µM (active); and `CCOC(=O)c1cc(-c2ccccc2)n(-c2cccc(C(=O)Nc3cc(OC)cc(OC)c3)c2)c1C`, with “inactive”.

Take `CCOC(=O)c1c(C)oc2nc(C)nc(N(CC(C)C)CC(C)C)c12`: the Potency result is “inactive”.

As to `COc1ccccc1CNS(=O)(=O)c1cc(Br)cc2c1N(C(C)=O)C(C)C2` (configuration not stated), the Potency entry was “inactive”. For the molecule `CCCCC1=CC2=CC(=O)C(C)(OC(=O)CC)C(=O)C2=CN1CCCOC(C)C` (configuration not stated), the activity, negative = inhibition was 0.166% [at 11.5 µM] (inactive). Turning to `Cc1ccc(OCC(=O)OCc2cc(=O)n3nc(C4CC4)sc3n2)cc1C`, the Potency result was “inactive”. Still for that read-out and setting: then `Cc1ccc(S(=O)(=O)c2cn(Cc3ccccc3)c3cc(N4CCCC4)c(F)cc3c2=O)c(C)c1`, with “inactive”; and `CCCCN(C)c1nnc(NC(=O)Nc2ccc(Br)c(C)c2)s1`, with “inactive”. The same measure, in the same setting: then `O=C(NCCc1ccccc1)C(=O)NCC(c1ccco1)S(=O)(=O)c1ccccc1` (configuration not stated), with “inactive”; and `CN(C)N=Nc1ccc2nc[nH]c2c1`, with 4.47 µM (active); and `CCC(=O)Nc1cccc(-c2nc3cc(C)ccc3o2)c1`, with “inactive”. On the same count and under the same terms, next, `O=C(Nc1c2c(nc3ccccc13)CCCC2)c1ccccc1Br`: “inactive”; `COc1ccc(S(=O)(=O)c2cn(C)c3cc(N4CCCCC4)c(F)cc3c2=O)cc1`: “inactive”. Consider `COc1cccc(C(=O)NCc2ccc3c(c2)CCN3C(=O)c2ccncc2)c1`, for which the Potency entry was “inactive”.

As for `O=C(/C=C/c1ccccc1)c1ccccc1O`, the Potency entry was “inactive”.

Consider `COc1ccccc1C1/C(=C(/O)c2ccc(OC(C)C)cc2)C(=O)C(=O)N1c1cc(C)on1` (configuration not stated), for which the Potency result is “inactive”. On to `Cc1ccc(C)c(N2C(=O)N(Cc3c(F)cccc3Cl)c3ccccc3S2(=O)=O)c1`, for which the Potency result was “inactive”. For `Cc1cc(C)n(-c2ccc(C(=O)O)cc2[N+](=O)[O-])n1`, the Potency result was “inactive”. Turning to `O=C(NCc1ccccn1)c1ccc2nc(-c3ccco3)c(-c3ccco3)nc2c1`, the Potency was 12.6 µM (active).

Turning to `O=C(CSc1cn(CC(=O)N2CCOCC2)c2ccccc12)Nc1ccccc1`, the Potency result was “inactive”. Still for that read-out and setting: next, `Cn1cc(/C=C/c2nc3ccccc3c(=O)n2-c2cccc([N+](=O)[O-])c2)c2ccccc21`: “inactive”; `CN(C)c1ccc(/C=C/C(=O)c2ccc(C(C)(C)C)cc2)cc1[N+](=O)[O-]`: “inactive”.

With `COc1ccc2[nH]c3c(c2c1)CCN(C(=O)CCC1CCCC1)C3c1ccc(F)cc1` (configuration not stated), the Potency result is “inactive”. The same measure, in the same setting: next, `O=[N+]([O-])c1cccc2ncccc12`: “inactive”; `Cc1ccc(C(=O)Nc2c(C(=O)NC(C)(C)C)oc3ccccc23)cc1`: “inactive”; `COc1ccc(OC)c(CCNC(=O)CCCn2c(=O)c3cccn3c3cccnc32)c1`: “inactive”.

As to `CCCCCCC(=O)Nc1nc(C)c(-c2csc(Nc3cccc(OC)c3)n2)s1`, the Potency is 7.94 µM (active). On to `CC1(OC(=O)CCc2ccccc2)C(=O)C=C2C=C(c3ccc(C#N)cc3)N(CCc3ccccn3)C=C2C1=O` (configuration not stated), for which the Potency was 28.2 µM (active) and the activity, negative = inhibition was 5.29% [at 11.5 µM] (inactive). For `COc1ccc(NC(=O)CCCN2C(=O)CCn3nc(-c4cn(C)c5ccccc45)cc32)cc1OC`, the Potency entry is “inactive”. Same read-out and setting: next, `C/C(=C\c1ccccc1)C1NC(=O)c2c(sc3c2CCCC3)N1` (configuration not stated): 3.55 µM (active).

For the molecule `Cc1cccc(N2CCN(S(=O)(=O)c3ccc4[nH]c5c(c4c3)CCCCC5)CC2)c1C`, the Potency entry is “inactive”.

For `Cc1ccc(Cn2cc(CCC(=O)NCc3ccc(OC(C)C)cc3)c3ccccc32)cc1`, the Potency result was “inactive”. Still for that read-out and setting: then `CCOC(=O)C1CCC(CN(Cc2ccc(OC)cc2)S(=O)(=O)c2ccc(F)c(C(=O)Nc3cc(C)ccc3C)c2)CC1` (configuration not stated), with “inactive”; and `Brc1ccc(-c2csc(N/N=C/c3ccc4c(c3)OCO4)n2)cc1`, with 4.47 µM (active); and `Cc1cccc(S(=O)(=O)CC(=O)Nc2nc(-c3ccccc3)cs2)c1`, with “inactive”. As for `CC(CC(=O)O)C(=O)c1ccc(Cl)c([N+](=O)[O-])c1` (configuration not stated), the Potency entry is “inactive”. On to `CCCC(=O)Nc1ccc(C(=O)N/N=C/c2ccc[nH]2)cc1`, for which the Potency was 15.8 µM (active). Still for that read-out and setting: next, `COc1cccc(NC(=O)CSC2=Nc3ccccc3C3=NC(CC(=O)NC4CCCCC4)C(=O)N23)c1` (configuration not stated): “inactive”; `COc1ccccc1CNC(=O)C(=O)NCC(c1cccs1)S(=O)(=O)c1cccs1` (configuration not stated): “inactive”; `CSc1nc(-c2ccc(F)cc2)nc2c1Cc1c(CO)cnc(C)c1O2`: “inactive”. Still for that read-out and setting: next, `CCOC(=O)c1c(S(=O)(=O)N2CCCC(C(=O)NCc3cccc(C)c3)C2)c(C)n(C)c1C` (configuration not stated): “inactive”; `NC1=NC(c2cc(F)cc(F)c2)n2c(nc3ccccc32)N1` (configuration not stated): “inactive”; `O=Cc1cn(Cc2ccccc2)nc1-c1cccnc1`: “inactive”. Still for that read-out and setting: then `COc1ccccc1CN1CCC(CNC(=O)c2cnn(-c3cccc(Cl)c3)c2C2CCN(C(=O)OC(C)(C)C)CC2)CC1`, with “inactive”; and `CCOc1ccc(N(CC)S(=O)(=O)N2CCCC(C(=O)NCc3ccc(SC)cc3)C2)cc1` (configuration not stated), with “inactive”; and `CCCNC(=O)C1CC(=O)N(c2ccc(OCC(=O)Nc3cccc(C)c3C)cc2)C1` (configuration not stated), with “inactive”. With `COc1ccccc1NC(=O)c1cc(C2CC2)nc2c1c(C)nn2-c1ccc(C)cc1`, the Potency entry is “inactive”. As for `O=C(Nc1ccccc1Cl)N1CCC(CN2CCCC2)CC1`, the Potency entry was “inactive”. On the same count and under the same terms, then `O=C(NCCCc1ccccc1)c1ccc2c(c1)sc1nc(-c3ccc(F)cc3)cn12`, with “inactive”. Still for that read-out and setting: then `CNC(=S)N/N=C/c1ccc(N2CCOCC2)s1`, with 17.8 µM (active); and `CC(=O)Oc1c2c(c3c(c1CC=C(C)C)O[C@@]14C(=CC5CC1C(C)(C)OC4(C/C=C(\C)C(=O)O)C5=O)C3=O)OC(C)(CCC=C(C)C)C=C2` (some centres not stated), with 31.6 µM (active). The same measure, in the same setting: next, `O=C(Nc1ccc2nccnc2c1)c1ccco1`: “inactive”.

`CCC(=O)N1c2ccccc2CC1C(=O)N1CCN(c2cccc(OC)c2)CC1` (configuration not stated): the Potency result is “inactive”.
